From PubChem BioAssay (NCI)
About 83,000 compounds went through this panel and 20% of them were active in at least one assay; those are over-represented in the sample as a whole.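 Interpretation: 100, growth as untreated; towards 0, rising growth inhibition; 0, no net growth; 0 to -100, cell death. Compounds scoring below 10 were considered active.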 A number with no mark means an inactive call. Activity calls are given as the source filed them.

Columns and labels:
Experiment in all cases: NCI-60 one-dose screen, 48 h (100 = growth as untreated, 0 = no growth, -100 = all killed)
Conditions in all cases: 10 µM unless noted
SR leukemia = tested on: SR leukemia
RPMI-8226 leukemia = tested on: RPMI-8226 leukemia
OVCAR-8 ovarian = tested on: OVCAR-8 ovarian
OVCAR-5 ovarian = tested on: OVCAR-5 ovarian
OVCAR-4 ovarian = tested on: OVCAR-4 ovarian
SK-OV-3 ovarian = tested on: SK-OV-3 ovarian
IGROV1 ovarian = tested on: IGROV1 ovarian
OVCAR-3 ovarian = tested on: OVCAR-3 ovarian
HS 578T breast = tested on: HS 578T breast
NCI/ADR-RES ovarian = tested on: NCI/ADR-RES ovarian
T-47D breast = tested on: T-47D breast
BT-549 breast = tested on: BT-549 breast
MDA-MB-435 melanoma = tested on: MDA-MB-435 melanoma
SW-620 colon = tested on: SW-620 colon
MCF7 breast = tested on: MCF7 breast
HCT-116 colon = tested on: HCT-116 colon
HCC-2998 colon = tested on: HCC-2998 colon
KM12 colon = tested on: KM12 colon

SMILES	growth (SR leukemia)	growth (RPMI-8226 leukemia)	growth (OVCAR-8 ovarian)	growth (OVCAR-5 ovarian)	growth (OVCAR-4 ovarian)	growth (SK-OV-3 ovarian)	growth (IGROV1 ovarian)	growth (OVCAR-3 ovarian)	growth (HS 578T breast)	growth (NCI/ADR-RES ovarian)	growth (T-47D breast)	growth (BT-549 breast)	growth (MDA-MB-435 melanoma)	growth (SW-620 colon)	growth (MCF7 breast)	growth (HCT-116 colon)	growth (HCC-2998 colon)	growth (KM12 colon) [%]
O=c1[nH]c2c3ccncc3cc(-c3cccc(Cl)c3)c2c2cnccc12	14.3%	27.1%	40.2%	67.9%	-8.25% (active)	51.9%	70.9%	-22.8% (active)	5.48% (active)	50.3%	60.5%	22%	64.9%	58.3%	22.7%	-31.5% (active)	61.5%	
C=C(C)[C@@H]1CC[C@]2(C(=O)O)CC[C@]3(C)[C@H](CC[C@@H]4[C@@]5(C)C/C(=C/c6cccc(I)c6)C(=O)C(C)(C)[C@@H]5CC[C@]43C)[C@@H]12	24%	9.91% (active)	20.5%	81.3%	3.26% (active)	24.2%	47.6%	5.15% (active)	43.9%	31.5%	4.75% (active)	35.3%	32.1%	17.9%	19.6%	5.1% (active)	28.8%	15.1
CC1(C)[C@@H](O)CC[C@]2(C)[C@H]3CC[C@@H]4[C@H]5[C@H](C(=O)/C=C/c6ccc(C(F)(F)F)cc6)CC[C@]5(CO)CC[C@@]4(C)[C@]3(C)CC[C@@H]12	17.8%	28.2%	55.7%	109%	38.4%	98.6%	61.5%	51.8%	59.6%	70.5%	34.1%	60%	42.5%	44.5%	32.3%	15.3%	77.2%	
Cc1ccc(/C=C(\C#N)c2cc3ccccc3n2C)cc1	25.2%	14%	38.9%	38.7%	61%	67.8%	30.5%	-12.6% (active)	34.1%	-2.11% (active)	54.9%	0.46% (active)	-1.88% (active)	31.8%	18.4%	16.2%	17.4%	22.3
C=C(C)[C@@H]1CC[C@]2(C(=O)O)CC[C@]3(C)[C@H](CC[C@@H]4[C@@]5(C)C/C(=C/c6ccc(OC)cc6)C(=O)C(C)(C)[C@@H]5CC[C@]43C)[C@@H]12	30.9%	15.5%	23.2%	49.3%	26.8%	25%	23.8%	16.5%	49.9%	17.7%	13.3%	26.2%	30.3%	21.9%	5.66% (active)	5.84% (active)	21.7%	
Cc1ccc2oc(=O)cc(-c3sc(N4CCCCC4)nc3-c3ccccc3)c2c1	77.3%	99.9%	98.4%	102%	92.4%	86.9%	59.9%	97.2%	96.7%	98.4%	76.8%	91.2%	103%	96.5%	70.5%	89%	99.3%	
COc1ccc(C(=O)/C=C/c2cc(-c3cc(OC)c(OC)c(OC)c3)n[nH]2)cc1OC	-15.6% (active)	-36% (active)	-4.15% (active)	32.9%	13.3%	51.6%	-5.47% (active)	-55.3% (active)	57.1%	15%	-2.5% (active)	-51.6% (active)	-71.6% (active)	-64% (active)	-39.6% (active)	-88.7% (active)	-77.2% (active)	
COc1cnc2c(c1)C(=O)c1c-2n(CCCNC(C)C)c(=O)c2cc([N+](=O)[O-])ccc12	-7.62% (active)	-25.1% (active)	-47.6% (active)	-46.6% (active)	-68.9% (active)	-66.8% (active)	-56.4% (active)	-74.3% (active)	-31% (active)	-39.9% (active)	-24.9% (active)	-63.1% (active)	-95.8% (active)	-38.8% (active)	-47.4% (active)	-51% (active)	-83.4% (active)	
Nc1nc2c(c(=O)[nH]1)C(c1ccc3c(c1)OCO3)C=C(C(=O)O)N2 (stereo not given)	103%	129%	106%	114%	103%	118%	111%	123%	106%	109%	106%	91.9%	97.7%	106%	92.7%	99.4%	104%	
Nc1c(C(=O)Nc2c(Cl)cccc2Cl)sc2nc3c(cc12)C(=O)CCC3	36.4%	65.5%	62.7%	86.5%	65.6%	32.2%	71.9%	11.2%	13.4%	17.1%	35.7%	51.5%	-37.7% (active)	44.5%	19.3%	42.9%	69.1%	
CCCNc1nc(N(C)O)nc(N(C)O)n1	32.1%	38.1%	26.5%	64%	19.2%	45.2%	36.9%	-10.6% (active)	71%	16.9%	28.2%	68.5%	51.2%	38.1%	15.6%	5.06% (active)	24.5%	41.5
COc1cc(-c2cc3cc(O)ccc3oc2=O)cc(OC)c1OC	84%	91.7%	93.8%	88.8%	97.3%	102%	98.7%	114%	81.6%	91.2%	75.7%	106%	90.7%	108%	87.2%	88.9%	116%	93.2
NC1=C(C/C(N)=N\O)C(c2ccccc2Cl)c2c(ccc3ccccc23)O1 (stereo not given)	54.7%	81.9%	90.7%	100%	110%	92.2%	59.2%	77.9%	83.9%	57.6%	84.8%	89.3%	3.52% (active)	63.1%	68.5%	83.8%	97.1%	
COc1cc2c(cc1-c1c(C)noc1C)ncc1nc(C3CCC(F)(F)CC3)n([C@@H](C)COC(F)F)c12	24.7%	17.3%	46.1%	61.9%	43.2%	7.59% (active)	48.9%	39%	8.57% (active)	40.8%	29.2%	56.3%	36.5%	62.5%	13.6%	34.1%	52.3%	41.8
Cc1csc(Nc2nc(-c3ccc(Cl)cc3)nc(C(Cl)(Cl)Cl)n2)n1	57%	76.7%	89.9%	99%	95.5%	94.1%	102%	67%	101%	91.3%	61.6%	97.1%	89.3%	78.6%	59.4%	79.1%	70%	
C=C(C)[C@@H]1CC[C@]2(CN)CC[C@]3(C)[C@H](CC[C@@H]4[C@@](C)(CCCN)[C@H](C(=C)C)CC[C@]43C)[C@@H]12	-3.93% (active)	58.5%	94.1%	103%	102%	107%	86.9%	89.4%	89.4%	94.5%	88.6%	92.1%	96.2%	88.9%	71.8%	50.1%	77%	
C=C(C)[C@@H]1CC[C@]2(C(=O)OC)CC[C@]3(C)[C@H](CC[C@@H]4[C@@](C)(CC/C(N)=N/O)[C@H](C(=C)C)CC[C@]43C)[C@@H]12	69.2%	93%	102%	105%	92.1%	115%	107%	103%	93.9%	101%	91%	97.8%	101%	97.4%	88.3%	89.8%	96.3%	99.1
